Source: PubChem BioAssay (EPA / NIEHS)
Where “and” joins values, the source holds several entries; their conditions need not be identical. Equal entries are not always repeated. More than one record can exist for a structure, and the calls need not agree. Calls of active or inactive are those of the source. Rule for the calls: active = hit-call score of the fitted dose curve at least 0.9, where 1 is the maximum; inactive = score below 0.9.

Columns and labels:
[1] = read-out: Transforming growth factor beta 1 (TGFb1), TGFB1 (gene 7040); assay: BSK_KF3CT_TGFb1: BioMAP Diversity Plus: KF3CT Assay for Transforming growth factor beta 1 (TGFb1) Biomarker Activity (AID 2283072); details: primary human keratinocytes with fibroblasts; actives raise or lower the signal
In short: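 TGF-b1 ELISA on a 24 h dosed co-culture of human keratinocytes and foreskin fibroblasts; cytotoxicity tracked in parallel cultures by SRB staining.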

[2] = read-out: C-C motif chemokine 2 (Homo sapiens) (UniProt P13500); assay: BSK_KF3CT_MCP1: BioMAP Diversity Plus: KF3CT Assay for Monocyte Chemoattractant Protein 1 (MCP1/CCL2) Biomarker Activity (AID 2283073); details: primary human keratinocytes with fibroblasts; actives raise or lower the signal
In short: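 KF3CT skin co-culture (keratinocytes/foreskin fibroblasts), 24 h post-dose; MCP-1 by ELISA; gain/loss of signal fit bidirectionally vs DMSO baseline.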

[3] = read-out: Matrix Metallopeptidase 9 (MMP9), MMP9 (gene 4318); assay: BSK_KF3CT_MMP9: BioMAP Diversity Plus: KF3CT Assay for Matrix Metallopeptidase 9 (MMP9) Biomarker Activity (AID 2283074); details: primary human keratinocytes with fibroblasts; actives raise or lower the signal;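 for AC50: MMP9 protein level quantified by ELISA in the co-culture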
In short: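 ELISA read-out of MMP-9 at 24 h post-dosing in a co-culture of human skin keratinocytes and foreskin fibroblasts. Gain or loss of signal was fitted in both directions against DMSO.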

[4] = read-out: urokinase plasminogen activator (uPA), PLAU (gene 5328); assay: BSK_KF3CT_uPA: BioMAP Diversity Plus: KF3CT Assay for urokinase plasminogen activator (uPA) Biomarker Activity (AID 2283075); details: primary human keratinocytes with fibroblasts; actives raise or lower the signal
In short: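 Skin co-culture (keratinocytes + foreskin fibroblasts), human primary; 24 h post-dose; uPA by ELISA; gain/loss fit vs DMSO baseline.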

CD40, CD40 (gene 958) [5] = assay: BSK_LPS_CD40: BioMAP Diversity Plus: LPS Assay for CD40 Biomarker Activity (AID 2283076); details: primary human HUVEC with PBMC; actives raise or lower the signal
In short: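 ELISA readout of CD40 in HUVEC/PBMC co-culture (BSK_LPS system), 24 h post-dosing; bidirectional curve fit, DMSO baseline; parallel SRB total-protein staining for cytotoxicity.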

[6] = read-out: E-selectin (Homo sapiens) (UniProt P16581); assay: BSK_LPS_Eselectin: BioMAP Diversity Plus: LPS Assay for Eselectin Biomarker Activity (AID 2283077); details: primary human HUVEC with PBMC; actives raise or lower the signal
In short: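 ELISA readout of E-selectin, 24 h post-dose, HUVEC + PBMC co-culture (LPS system). Gain or loss of signal vs DMSO baseline, bidirectional fit.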

[7] = read-out: Interleukin-8 (IL8), CXCL8 (gene 3576); assay: BSK_LPS_IL8: BioMAP Diversity Plus: LPS Assay for Interleukin-8 (IL8) Biomarker Activity (AID 2283078); details: primary human HUVEC with PBMC; actives raise or lower the signal
In short: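 HUVEC + PBMC co-culture, LPS-activated; test chemicals dosed, IL-8 read by ELISA at 24 h. Bidirectional curve fit vs DMSO baseline (gain or loss of signal).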

[8] = read-out: Interleukin-1 alpha (IL1a), IL1A (gene 3552); assay: BSK_LPS_IL1a: BioMAP Diversity Plus: LPS Assay for Interleukin-1 alpha (IL1a) Biomarker Activity (AID 2283080); details: primary human HUVEC with PBMC; actives raise or lower the signal
In short: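 HUVEC/PBMC co-culture, LPS system; 24 h after dosing; IL-1a by ELISA; gain or loss of signal fitted bidirectionally vs DMSO baseline.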

[9] = read-out: Monocyte Chemoattractant Protein-1 (MCP1), CCL2 (gene 6347); assay: BSK_LPS_MCP1: BioMAP Diversity Plus: LPS Assay for Monocyte Chemoattractant Protein-1 (MCP1) Biomarker Activity (AID 2283081); details: primary human HUVEC with PBMC; actives raise or lower the signal;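 for AC50: secreted MCP-1 protein quantified by ELISA in culture supernatant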
In short: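 ELISA read-out of MCP-1 after 24 h chemical dosing of a human umbilical vein endothelial cell/peripheral blood mononuclear cell co-culture stimulated with LPS. Gain or loss of signal fitted relative to DMSO controls.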

[10] = BSK_LPS_PGE2: BioMAP Diversity Plus: LPS Assay for Prostaglandin E2 (PGE2) Biomarker Activity (AID 2283082); details: primary human HUVEC with PBMC; actives raise or lower the signal;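 for AC50: secreted prostaglandin E2 measured by ELISA in LPS-stimulated co-culture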
In short: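 Primary human endothelial cells and blood mononuclear cells, co-cultured with LPS, receive test chemical; PGE2 ELISA follows at 24 h, with SRB-stained parallel cultures flagging cytotoxicity.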

[11] = read-out: Macrophage colony-stimulating factor (MCSF), CSF1 (gene 1435); assay: BSK_LPS_MCSF: BioMAP Diversity Plus: LPS Assay for Macrophage colony-stimulating factor (MCSF) Biomarker Activity (AID 2283083); details: primary human HUVEC with PBMC; actives raise or lower the signal
In short: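 HUVEC + PBMC co-culture (human primary), 24 h post-dose; M-CSF by ELISA; gain/loss of signal fitted bidirectionally vs DMSO baseline.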

[12] = read-out: Tissue Factor, F3 (gene 2152); assay: BSK_LPS_TissueFactor: BioMAP Diversity Plus: LPS Assay for Tissue Factor Biomarker Activity (AID 2283084); details: primary human HUVEC with PBMC; actives raise or lower the signal
In short: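 HUVEC/PBMC co-culture, LPS-activated; CD142 ELISA read 24 h post-dose; bidirectional curve fit vs DMSO negative control.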

[13] = read-out: Tumor necrosis factor (Homo sapiens) (UniProt P01375); assay: BSK_LPS_TNFa: BioMAP Diversity Plus: LPS Assay for Tumour Necrosis Factor alpha (TNFa) Biomarker Activity (AID 2283085); details: primary human HUVEC with PBMC; actives raise or lower the signal;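 for AC50: TNFa protein level quantified by ELISA in the co-culture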
In short: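 ELISA-based TNFa endpoint in a human endothelial–PBMC co-culture sampled 24 h post-exposure. Curves were fitted in both directions using DMSO as baseline of activity.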

[14] = read-out: Vascular cell adhesion molecule 1 (VCAM1), VCAM1 (gene 7412); assay: BSK_LPS_VCAM1: BioMAP Diversity Plus: LPS Assay for Vascular cell adhesion molecule 1 (VCAM1) Biomarker Activity (AID 2283086); details: primary human HUVEC with PBMC; actives raise or lower the signal
In short: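 Measured by ELISA: VCAM-1 in LPS-activated HUVEC/PBMC co-cultures 24 h after treatment. Values reflect bidirectional fitting with DMSO as baseline.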

CD38, CD38 (gene 952) = assay: BSK_SAg_CD38: BioMAP Diversity Plus: SAg Assay for CD38 Biomarker Activity (AID 2283087); details: primary human HUVEC with PBMC; actives raise or lower the signal
In short: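 Measures CD38 on a human endothelial/PBMC co-culture driven by SEB and TSST-1, 24 h after compound exposure, using ELISA with fluorescence detection; DMSO defines baseline for bidirectional curve fitting.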

CD40, CD40 (gene 958) [15] = assay: BSK_SAg_CD40: BioMAP Diversity Plus: SAg Assay for CD40 Biomarker Activity (AID 2283088); details: primary human HUVEC with PBMC; actives raise or lower the signal
In short: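 HUVEC/PBMC co-culture, 24 h post-dose; CD40 by ELISA, fluorescence intensity; bidirectional fit vs DMSO negative control.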

CD69, CD69 (gene 969) = assay: BSK_SAg_CD69: BioMAP Diversity Plus: SAg Assay for CD69 Biomarker Activity (AID 2283089); details: primary human HUVEC with PBMC; actives raise or lower the signal;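 for AC50: cell surface CD69 protein quantified by ELISA with fluorescence detection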
In short: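 HUVEC co-cultured with PBMC were dosed with chemical, and CD69 was measured by ELISA with fluorescence read-out 24 h later. Bidirectional curve fitting used DMSO as negative control and activity baseline.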

[16] = read-out: E-selectin (Homo sapiens) (UniProt P16581); assay: BSK_SAg_Eselectin: BioMAP Diversity Plus: SAg Assay for Eselectin Biomarker Activity (AID 2283091); details: primary human HUVEC with PBMC; actives raise or lower the signal
In short: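 E-selectin ELISA readout at 24 h post-dosing in human umbilical vein endothelial cell/PBMC co-culture; gain or loss of signal fitted relative to DMSO baseline.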

[17] = BSK_LPS_SRB: Viability Assessment in the BioMAP Diversity Plus: LPS Assay (AID 2283079); details: primary human HUVEC with PBMC;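 note: total protein by sulforhodamine B absorbance as a cytotoxicity measure; measured one day after compound addition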
In short: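 HUVEC + PBMC co-culture, LPS-stimulated; compound 24 h. 10% TCA fix, 0.1% SRB stain, A560. Bidirectional fit vs DMSO.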

[18] = read-out: Monocyte Chemoattractant Protein-1 (MCP1), CCL2 (gene 6347); assay: BSK_SAg_MCP1: BioMAP Diversity Plus: SAg Assay for Monocyte Chemoattractant Protein-1 (MCP1) Biomarker Activity (AID 2283090); details: primary human HUVEC with PBMC; actives raise or lower the signal
In short: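 Values derive from bidirectional fitting of ELISA-measured MCP1 against DMSO controls. Readings were taken 24 h after dosing human vascular endothelial cells co-cultured with peripheral blood mononuclear cells under superantigen stimulation.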

Measured: AC50

Sequence of E-selectin (Homo sapiens) (P16581 whole entry, looked up): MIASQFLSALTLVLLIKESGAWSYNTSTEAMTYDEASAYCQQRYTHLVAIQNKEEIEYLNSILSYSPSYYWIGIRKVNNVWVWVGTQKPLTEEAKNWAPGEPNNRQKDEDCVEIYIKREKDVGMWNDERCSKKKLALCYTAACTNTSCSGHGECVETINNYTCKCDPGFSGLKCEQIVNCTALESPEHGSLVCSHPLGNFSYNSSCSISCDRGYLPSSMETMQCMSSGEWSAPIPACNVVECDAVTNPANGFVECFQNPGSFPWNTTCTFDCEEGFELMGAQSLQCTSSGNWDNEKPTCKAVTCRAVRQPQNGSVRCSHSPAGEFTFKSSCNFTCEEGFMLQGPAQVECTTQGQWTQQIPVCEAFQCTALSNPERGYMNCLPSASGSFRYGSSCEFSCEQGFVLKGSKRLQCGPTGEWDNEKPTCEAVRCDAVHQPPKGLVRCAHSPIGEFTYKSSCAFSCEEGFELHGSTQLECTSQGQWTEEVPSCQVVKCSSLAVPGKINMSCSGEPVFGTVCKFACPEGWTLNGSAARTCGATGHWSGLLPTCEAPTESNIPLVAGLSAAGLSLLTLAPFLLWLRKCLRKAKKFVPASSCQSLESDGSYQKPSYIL
Sequence of Tumor necrosis factor (Homo sapiens) (P01375 whole entry, looked up): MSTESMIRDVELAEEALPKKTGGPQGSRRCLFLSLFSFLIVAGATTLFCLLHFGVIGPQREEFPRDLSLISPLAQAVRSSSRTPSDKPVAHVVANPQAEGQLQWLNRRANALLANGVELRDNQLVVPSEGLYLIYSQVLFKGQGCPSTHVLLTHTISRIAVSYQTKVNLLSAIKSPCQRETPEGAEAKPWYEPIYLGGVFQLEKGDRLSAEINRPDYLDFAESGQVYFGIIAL

CCCCCCCCCCCCOS(=O)(=O)O
active: [1] 33.4 µM | [2] 20 µM | [3] 30.9 µM | [4] 31.1 µM
not listed: [17] | [18]
inactive: all other assays above

O=C(O)CCC(F)(F)C(F)(F)C(F)(F)C(F)(F)C(F)(F)C(F)(F)F
active: CD40, CD40 (gene 958) [5] 15.6 µM | [7] 30 µM and 51.1 µM and 38.9 µM | [8] 12.9 µM and 30 µM
inactive: [2] | [3] | [4] | CD40, CD40 (gene 958) [5] | [6] | [17] | [8] | [9] | [10] | [11] | [12] | [13] | [14] | CD38, CD38 (gene 952) | CD40, CD40 (gene 958) [15] | CD69, CD69 (gene 969) | [16]

O=C1c2ccc(O)c(O)c2C(=O)c2c(O)ccc(O)c21
not listed: [18]
inactive: all other assays above

COc1cccc(O)c1
not listed: [18]
inactive: all other assays above

CN(CCO)S(=O)(=O)C(F)(F)C(F)(F)C(F)(F)C(F)(F)C(F)(F)C(F)(F)C(F)(F)C(F)(F)F
active: [7] 4.94 µM
inactive: [2] | [3] | [4] | CD40, CD40 (gene 958) [5] | [6] | [7] | [17] | [8] | [9] | [10] | [11] | [12] | [13] | [14] | CD38, CD38 (gene 952) | CD40, CD40 (gene 958) [15] | CD69, CD69 (gene 969) | [16]

O=C(O)CCC(F)(F)C(F)(F)C(F)(F)C(F)(F)C(F)(F)F
inactive: [2] | [3] | [4] | CD40, CD40 (gene 958) [5] | [6] | [7] | [17] | [8] | [9] | [10] | [11] | [12] | [13] | [14] | CD38, CD38 (gene 952) | CD40, CD40 (gene 958) [15] | CD69, CD69 (gene 969) | [18] | [16]
active: [7] 5.95 µM

OCC(F)(F)C(F)(F)C(F)(F)C(F)(F)C(F)(F)C(F)(F)C(F)(F)C(F)(F)C(F)(F)C(F)(F)C(F)(F)F
active: [8] 186 nM and 202 nM | [10] 42.7 nM and 227 nM | [11] 0.417 µM | [13] 1.01 µM | CD38, CD38 (gene 952) 6.23 nM
inactive: [2] | [3] | [4] | CD40, CD40 (gene 958) [5] | [6] | [7] | [17] | [9] | [11] | [12] | [13] | [14] | CD38, CD38 (gene 952) | CD40, CD40 (gene 958) [15] | CD69, CD69 (gene 969) | [18] | [16]

Cc1ccc(C(=O)c2ccccc2)cc1
active: [1] 30.8 µM | [10] 1.05 µM
not listed: [18]
inactive: all other assays above

O=C(NCc1ncc(C(F)(F)F)cc1Cl)c1c(Cl)cccc1Cl
not listed: [18]
inactive: all other assays above

CCCCCCCCCCCC
inactive: CD40, CD40 (gene 958) [5] | [17] | [9] | [11] | [12] | CD38, CD38 (gene 952) | CD40, CD40 (gene 958) [15] | CD69, CD69 (gene 969) | [16]
active: [2] 6.76 µM and 8.48 µM | [3] 6.78 µM and 7.3 µM | [4] 11.1 µM | CD40, CD40 (gene 958) [5] 20 µM | [6] 30.5 µM and 32.7 µM | [7] 33.1 µM and 30.7 µM | [8] 14.4 µM and 29.6 µM | [9] 36.3 µM | [10] 12.9 µM and 14 µM | [12] 16.7 µM | [13] 28.7 µM and 20.7 µM | [14] 33 µM and 31 µM

Oc1c(Cl)cc(Cl)cc1Sc1cc(Cl)cc(Cl)c1O
inactive: [10]
active: [2] 2.23 µM and 2.57 µM | [3] 1.88 µM and 2.08 µM | [4] 3.48 µM and 3.57 µM | CD40, CD40 (gene 958) [5] 14.2 µM | [6] 35.1 µM and 31.9 µM | [7] 36.5 µM and 33.4 µM | [17] 20 µM and 6.67 µM | [8] 35.4 µM and 35.6 µM | [9] 31.4 µM and 30.1 µM | [10] 20 µM | [11] 26.3 µM | [12] 34 µM and 33.6 µM | [13] 29.9 µM and 30 µM | [14] 32.9 µM and 30.9 µM | CD38, CD38 (gene 952) 9.47 µM and 9.95 µM | CD40, CD40 (gene 958) [15] 13.8 µM and 9.99 µM | CD69, CD69 (gene 969) 13.2 µM and 16.2 µM | [16] 8.08 µM and 7.11 µM

CN(C)CCOC(c1ccccc1)c1ccccc1
not listed: [11] | [18]
inactive: all other assays above
